The whole screen tested about 66,000 compounds, of which about 960 (1.5%) showed an effect of 50% or more. Shown is part of a subset that was picked to be rich in strong results.
Tested on: Trypanosoma brucei
Assay: Trypanosoma brucei 72 hour study
Format: functional, organism-based
Parameters: scale not given: in the data most compounds retested in dose-response had high values

## CC1(C(=O)NCc2cccnc2Oc2ccc(F)c(F)c2)CCCNC1 (stereo unspecified)
30 µM, 30.03 µM
  Percent Effect: -31.1%

## Cc1nc(C2(O)CCCNCC2)sc1CCOc1ccc(F)c(F)c1.Cl (stereo unspecified)
30.3 µM, […]
  Percent Effect: 101.7%

## Cn1cc(CNC(=O)NCCOc2ccc(F)c(F)c2)cn1
30 µM, 30.03 µM
  Percent Effect: -10%

## Cc1nccc(CNC(=O)NCCOc2ccc(F)c(F)c2)n1
30.3 µM, […]
  Percent Effect: 8.406%

## Cc1cc(CNC(=O)NCCOc2ccc(F)c(F)c2)on1
30 µM, 30.03 µM
  Percent Effect: -38.02%

## CCC(CN1CCCC1)NC(=O)Cc1c(C)[nH]c2c(C)cc(C)cc12.O=C(O)CC(O)(CC(=O)O)C(=O)O (stereo unspecified)
30.3 µM, […]
  Percent Effect: 9.843%

## Cc1ccc(CN2CCCn3nnc(COCC4CC4)c3C2)s1.O=C(O)C(F)(F)F
30 µM, 30.03 µM
  Percent Effect: 22.43%

## CN(C)CCCN(Cc1ccco1)Cc1ccnn1C1CCCCO1.O=C(O)CC(O)(CC(=O)O)C(=O)O (stereo unspecified)
30.3 µM, […]
  Percent Effect: -21.72%

## O=C(O)C(F)(F)F.O=C(c1ccncc1)N1CCOC2(CCCN(c3nncs3)C2)C1 (stereo unspecified)
30.3 µM, […]
  Percent Effect: -64.64%

## CN(C)S(=O)(=O)N1CCC(c2cccc(Cc3ccccc3Cl)n2)CC1
30.3 µM, […]
  Percent Effect: -38.96%

## Cc1ccc(-c2nc(CN(Cc3cccs3)CC3CCCO3)no2)cc1 (stereo unspecified)
10 µM
  Percent Effect: -10.74%
30.3 µM, […]
  Percent Effect: 9.515%

## Cc1ncoc1C(=O)N1C[C@H]2CCC[C@@]2(COCc2cccnc2)C1.O=C(O)C(F)(F)F
30 µM, 30.03 µM
  Percent Effect: 18.22%

## Cn1nnc2c1CCN(CC1CC1)C2COCc1ccccc1.O=C(O)C(F)(F)F (stereo unspecified)
30 µM, 30.03 µM
  Percent Effect: 17.54%

## CO[C@@H]1CC[C@H]2[C@H]1OCCN2Cc1ccc(F)c(F)c1.O=C(O)C(F)(F)F
30.3 µM, […]
  Percent Effect: -7.78%

## CC(C)NC(=O)N1CCOC2(CCCN(c3ncccc3F)C2)C1.O=C(O)C(F)(F)F (stereo unspecified)
30.3 µM, […]
  Percent Effect: -41.85%

## CCCN(CCC)c1ncc(S(=O)(=O)c2cccc(C)c2)c(N)n1
30.3 µM, […]
  Percent Effect: 1.054%

## Fc1cccc(CN2CCOC3(COCCN(CC4CC4)C3)C2)c1.O=C(O)C(F)(F)F.O=C(O)C(F)(F)F (stereo unspecified)
30.3 µM, […]
  Percent Effect: -50.27%

## CCN1CCn2c(C)cnc2C12CCN(C(=O)NC)CC2.O=C(O)C(F)(F)F
30.3 µM, […]
  Percent Effect: -20.19%

## CC(C)CC(=O)N1CC[C@H]2N(C)CC[C@@]2(C(=O)Nc2ccccc2)CC1.O=C(O)C(F)(F)F
30 µM, 30.03 µM
  Percent Effect: -17.6%

## Cc1c(-c2cc(C(F)(F)F)nc(N3CCC(N)CC3)n2)cnn1C
30.3 µM, […]
  Percent Effect: 47.45%

## COC(=O)CCNC(=O)c1cnc(Cc2ccc(F)cc2)s1
30 µM, 30.03 µM
  Percent Effect: 3.867%

## Cc1ccccc1N1CCN(c2nc(N(C)C)nc3c2CCNC3)CC1
30 µM, 30.03 µM
  Percent Effect: -31.91%

## Cc1nc(C2(O)CCCNCC2)sc1CCOc1ccccc1Cl.Cl (stereo unspecified)
30.3 µM, […]
  Percent Effect: 102.3%

## Cn1cc(CN2CCC(F)(F)C3(CCN(c4cccc(F)c4)C3)C2)cn1 (stereo unspecified)
30.3 µM, […]
  Percent Effect: 99.39%

## CC(C)CC(=O)NC[C@H]1CC[C@H](C(c2ccccn2)N(C)C)CC1 (stereo partly specified)
30.3 µM, […]
  Percent Effect: -15.36%

## C1CCC(CNC2CCCN(Cc3noc(C4CC4)n3)C2)CC1 (stereo unspecified)
30.3 µM, […]
  Percent Effect: 78.83%

## CCc1ccc(C2NCCc3cc4c(cc32)OCCO4)cc1 (stereo unspecified)
30.3 µM, […]
  Percent Effect: 67.24%

## CCNC(=O)CCc1c(C)nc2cc(O)nn2c1C
30 µM, 30.03 µM
  Percent Effect: 30.72%

## COCCO[C@H]1CCN(C(=O)NC2CC2)[C@H]1Cc1cnn(C)c1
30 µM, 30.03 µM
  Percent Effect: -38.19%

## Oc1cccc(CNCc2ccc(-n3cncn3)nc2)c1
30.3 µM, […]
  Percent Effect: -113.8%

## CCCC(=O)N(CCCN1CCOCC1)c1nc2c(C)ccc(Cl)c2s1.Cl
30.3 µM, […]
  Percent Effect: 71.42%

## Cl.Clc1ccccc1OCCc1cc(C2CCNC2)n[nH]1 (stereo unspecified)
30.3 µM, […]
  Percent Effect: -6.852%

## Cc1nc(Cc2ccc(F)cc2)cc(C2COCCN2)n1.Cl (stereo unspecified)
30.3 µM, […]
  Percent Effect: 101%

## COc1ccc(CNC(=O)NCc2c(C)cc(C)[nH]c2=O)cc1
30 µM, 30.03 µM
  Percent Effect: 50.39%

## COc1ccc(C[C@H]2CN(C(=O)CN(C)C)CC[C@H]2OC)cc1.O=C(O)C(F)(F)F
30.3 µM, […]
  Percent Effect: 4.427%

## CN1CCN(Cc2ccncc2)C(=O)C12CCN(Cc1ccsc1)CC2.O=C(O)C(F)(F)F.O=C(O)C(F)(F)F.O=C(O)C(F)(F)F
30.3 µM, […]
  Percent Effect: -53.7%

## Cn1cnnc1S(=O)(=O)C1CCN(S(=O)(=O)c2ccccc2F)CC1
30 µM, 30.03 µM
  Percent Effect: -32%

## O=C(Nc1ccccn1)c1csc(NC2CCCC2)n1
30 µM, 30.03 µM
  Percent Effect: 1.318%

## O=C(O)C1CN(c2cncc(Cc3ccccc3F)n2)C1
30.3 µM, […]
  Percent Effect: -23.43%

## Br.Cc1ccc(N(CC(=O)c2ccc(Br)cc2)C2=NCCCCC2)cc1
30 µM, 30.03 µM
  Percent Effect: 102.1%

## O=C(N1CCOCC1CO)C1(c2cccs2)CCCC1 (stereo unspecified)
30.3 µM, […]
  Percent Effect: -27.69%

## CN(c1ccncn1)C1CC2(CCN(C(=O)Cc3cccs3)C2)C1 (stereo unspecified)
30.3 µM, […]
  Percent Effect: -10.04%

## CCS(=O)(=O)N1CCC2(CC1)CN(CC1CCOC1)c1ccccc12.O=C(O)C(F)(F)F (stereo unspecified)
30.3 µM, […]
  Percent Effect: 14.83%

## O=C(NC1CC1)C1=CC2(CCN(CCO)CC2)c2ccccc21.O=C(O)C(F)(F)F
30.3 µM, […]
  Percent Effect: -19.93%

## CNCc1ccc([C@@H]2CN(C)C[C@H]2C(N)=O)cc1.Cl
30.3 µM, […]
  Percent Effect: -7.095%

## CC(C)CCN(CCC(C)C)Cc1nc2c(cnn2C)c(=O)[nH]1
30.3 µM, […]
  Percent Effect: 99.67%

## CNC(=O)[C@@]12CCO[C@@H]1CCN(Cc1ccc3c(c1)OCO3)C2.O=C(O)C(F)(F)F
30.3 µM, […]
  Percent Effect: -39.27%

## COc1cc(-c2nc3c([nH]2)CCCNC3=O)ccc1O
30 µM, 30.03 µM
  Percent Effect: 4.773%

## CCNC(=O)c1cnc(Cc2ccc(F)cc2)s1
30 µM, 30.03 µM
  Percent Effect: 3.769%

## Fc1cccc(N2CCCC3(CN(Cc4cccnc4)CCO3)C2)c1.O=C(O)C(F)(F)F.O=C(O)C(F)(F)F.O=C(O)C(F)(F)F (stereo unspecified)
30.3 µM, […]
  Percent Effect: 86.99%

## CC(=O)N1CCC(c2c(CN(C)C)cnc3cc(C)nn23)CC1
30.3 µM, […]
  Percent Effect: -17.17%

## CCN(CC)CCCNc1nccc(-c2cn(C)nc2C)n1
30.3 µM, […]
  Percent Effect: 0.2363%

## Cl.Clc1ccc(-c2ccc(C3CNCCO3)nc2)cc1 (stereo unspecified)
30.3 µM, […]
  Percent Effect: 98.64%

## Cc1ccc(CN(CCCn2ccnc2)Cc2[nH]cnc2C)s1.O=C(O)CC(O)(CC(=O)O)C(=O)O
30.3 µM, […]
  Percent Effect: 19.63%

## Cc1cc(CN2CCC(CNS(=O)(=O)c3ccccc3F)CC2)c(C)o1
30.3 µM, […]
  Percent Effect: 3.502%

## CC(C)c1cc(=O)[nH]c(C(C)(C)N)n1.Cl
30 µM, 30.03 µM
  Percent Effect: -29.56%

## O=C(Cn1ccc2ccccc21)Nc1cc(N2CCOCC2)ncn1
30.3 µM, […]
  Percent Effect: -10.05%

## CCc1[nH]c2c(CNc3nccc(N)n3)cc(F)cc2c1C
30 µM, 30.03 µM
  Percent Effect: 24.46%

## Cc1cc(C)c(CNC(=O)NCc2ccc(F)c(C)c2)c(=O)[nH]1
30.3 µM, […]
  Percent Effect: -14.44%

## Cc1nnc(NC(=O)c2cc(S(=O)(=O)N3CCSCC3)c[nH]2)s1
30 µM, 30.03 µM
  Percent Effect: 37.66%

## CC(C)CCN1C[C@H]2C[C@H](C(=O)NCc3ccccc3)[C@@H](C1)O2.O=C(O)C(F)(F)F
30 µM, 30.03 µM
  Percent Effect: 29.18%

## CN(C)CCCNC(=O)c1cnc(Cc2ccc(F)cc2)s1
30 µM, 30.03 µM
  Percent Effect: 52.82%

## CN1CCCC[C@@H]2[C@H]1[C@@H](c1ccccc1)CCN2C(=O)c1ccccn1
30.3 µM, […]
  Percent Effect: 12.07%

## COCCNC(=O)[C@H]1C[C@@H]2CCN(c3ncccn3)C[C@H]2O1.O=C(O)C(F)(F)F
30.3 µM, […]
  Percent Effect: -89.35%

## CNCC(=O)Nc1ccc(-c2cnc(NCCS(C)(=O)=O)nc2)cc1
30.3 µM, […]
  Percent Effect: -12.7%

## Cn1ncc2c(N3CCN4CCCCC4C3)nc(C3CCCC3)nc21 (stereo unspecified)
30 µM, 30.03 µM
  Percent Effect: -37.34%

## CCNC(=O)NC[C@H]1COCc2nc3cc(C)ccc3n21
30.3 µM, […]
  Percent Effect: 32.27%

## CN1CCN(c2cc(NC(=O)Cn3ccc4ccccc43)ncn2)CC1
30.3 µM, […]
  Percent Effect: 101.2%

## CN(Cc1cccnc1)[C@@H]1CN(C(=O)c2ccoc2)[C@@H]2CCCO[C@H]12.O=C(O)C(F)(F)F.O=C(O)C(F)(F)F
30.3 µM, […]
  Percent Effect: -7.538%

## Cc1ccc(CN2C[C@@H]3[C@@H](C(=O)NCC(C)C)CCS(=O)(=O)[C@@H]3C2)cc1.O=C(O)C(F)(F)F
30.3 µM, […]
  Percent Effect: -11.51%

## FC1(F)CCN(Cc2cccnc2)CC12CCN(c1cnccn1)C2.O=C(O)C(F)(F)F.O=C(O)C(F)(F)F.O=C(O)C(F)(F)F (stereo unspecified)
30.3 µM, […]
  Percent Effect: -8.346%

## O[C@@H]1CN(c2cnc3ccccc3n2)CC[C@H]1c1ccc2c(c1)OCO2
30 µM, 30.03 µM
  Percent Effect: -17.33%

## CNS(=O)(=O)Cc1ccc(CNC(=O)c2ccccn2)cc1
30.3 µM, […]
  Percent Effect: -17.29%
10 mM, 10 mM as filed; unlikely as a test dose
  Percent Effect: -30.84%

## COC(=O)C(CCSC)NC(=O)Cc1c(C)nn(-c2ccccc2)c1C (stereo unspecified)
30.3 µM, […]
  Percent Effect: 100.4%

## Cl.O=S(=O)(N1CCCC1)N1CC[C@H](c2ccccc2)[C@H]2NCCCC[C@H]21
30.3 µM, […]
  Percent Effect: -20.77%

## CCNC(=O)N1CC(c2nc(Cc3ccccc3)no2)C1
30.3 µM, […]
  Percent Effect: 0.6321%

## Cc1ccccc1OCC1CCCN(C(=O)CN(C)C2CCNCC2)C1 (stereo unspecified)
30 µM, 30.03 µM
  Percent Effect: 59.87%

## COc1ccc(-c2nc3c([nH]2)CCCNC3=O)cc1OC
30 µM, 30.03 µM
  Percent Effect: -51.91%

## CO[C@H]1CN(C(=O)OC(C)(C)C)CC1NCc1cccn1C (stereo partly specified)
30 µM, 30.03 µM
  Percent Effect: -31.18%

## CN(C)C(=O)c1cccc(NC(=O)N(CCO)Cc2ccsc2)c1
30 µM, 30.03 µM
  Percent Effect: -3.434%

## O=C(Nc1cccnc1)[C@@H]1CCO[C@@H]2CCN(Cc3cccnc3)C[C@@H]21.O=C(O)C(F)(F)F.O=C(O)C(F)(F)F.O=C(O)C(F)(F)F
30 µM, 30.03 µM
  Percent Effect: -27.43%

## OC1(c2ccccc2F)CCN(Cc2ccccc2N2CCCC2)CC1
30.3 µM, […]
  Percent Effect: 56.26%

## CN(C)[C@@H]1CN(Cc2ccccn2)C[C@H]1c1cn(C)c2ccccc12.Cl
30.3 µM, […]
  Percent Effect: 22.59%

## CC(C)C1CN(c2cccc(C#N)n2)CCCN1Cc1ccc(F)cc1 (stereo unspecified)
30.3 µM, […]
  Percent Effect: 99.78%

## Cl.Cn1ccnc1Sc1ccc(N)cn1
30 µM, 30.03 µM
  Percent Effect: -0.5458%

## O=C(CCN1CCc2ccccc21)N1C[C@@H](O)[C@H](N2CCCC2)C1
30.3 µM, […]
  Percent Effect: -36.76%

## O=C(NCC1CCCN(Cc2cccc3nonc23)C1)c1ccc[nH]1 (stereo unspecified)
30 µM, 30.03 µM
  Percent Effect: -46.2%

## COCCN1CCC(CNC(=O)C2(c3ccccc3)CCC2)C1 (stereo unspecified)
30.3 µM, […]
  Percent Effect: -7.306%

## COc1ccccc1CC1CCCN(CC(N)=O)C1 (stereo unspecified)
30 µM, 30.03 µM
  Percent Effect: -11.23%

Source: ChEMBL document CHEMBL3988442, “University of Dundee, Small-Polar-MMV Screening Library” (2021)
